About 2,000 (36%) of roughly 5,500 compounds were called active. About 18% were inconclusive and are not listed. Rule as the data show it: active = normalized growth mostly below about 0.91 (no sharp cut-off); inconclusive = no clear call, values can overlap the other calls; inactive = mostly above about 0.92. The list shows a part of the results.
Experiment: chemical genetic growth profiling, strain panel (AID 1159580);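 also: tested at 20 µM; growth read once vehicle control cultures reached saturation at 30 °C; 1 = growth at the plate median or of vehicle wells; lower values mean less growth of the strain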
Details: S. cerevisiae deletion strains, growth OD
[1] = locus YHR030C, strain SLT2, active compounds read low
[2] = locus YAL013W, strain DEP1, active compounds read low
[3] = locus YJR075W, strain HOC1, active compounds read low
[4] = locus YNL153C, strain GIM3, active compounds read low
[5] = locus YNL322C, strain KRE1, active compounds read low
[6] = locus YPL055C, strain LGE1, active compounds read low

Measured: normalized growth

CN[C@H]1CC[C@@H](c2ccc(Cl)c(Cl)c2)c2ccccc21
inactive: locus YAL030W, strain snc1, active compounds read low 0.985 | locus YBR171W, strain sec66, active compounds read low 1.01 | locus YCL011C, strain gbp2, active compounds read low 0.919 | locus YCL061C, strain MRC1, active compounds read low 0.956 | locus YCL069W, strain vba3, active compounds read low 0.968 | locus YCR088W, strain abp1, active compounds read low 0.964 | locus YDL005C, strain med2, active compounds read low 1.07 | locus YDL040C, strain nat1, active compounds read low 1.02 | locus YDR001C, strain nth1, active compounds read low 1.02 | locus YDR159W, strain sac3, active compounds read low 1.05 | locus YDR297W, strain sur2, active compounds read low 0.976 | locus YDR334W, strain swr1, active compounds read low 1.04 | locus YDR392W, strain spt3, active compounds read low 0.939 | locus YEL037C, strain rad23, active compounds read low 0.953 | locus YEL061C, strain CIN8 (second series), active compounds read low 1 | locus YER016W, strain bim1, active compounds read low 0.986 | locus YER111C, strain swi4, active compounds read low 1.01 | locus YER155C, strain BEM2 (second series), active compounds read low 1.01 | locus YGL167C, strain pmr1, active compounds read low 1.04 | locus YGL227W, strain vid30, active compounds read low 1.02 | locus YGL240W, strain doc1, active compounds read low 1.06 | [1] 0.859 | locus YHR079C, strain IRE1, active compounds read low 0.959 | locus YJL092W, strain hpr5, active compounds read low 0.945 | locus YJL095W, strain BCK1, active compounds read low 0.935 | locus YJL115W, strain asf1, active compounds read low 1.03 | locus YJL154C, strain vps35, active compounds read low 1.02 | locus YJR066W, strain TOR1, active compounds read low 0.929 | locus YKL160W, strain elf1, active compounds read low 0.931 | locus YKR026C, strain gcn3, active compounds read low 0.999 | locus YKR091W, strain srl3, active compounds read low 1.02 | locus YLL001W, strain dnm1, active compounds read low 0.929 | locus YLL026W, active compounds read low 0.942 | locus YLL041C, strain sdh2, active compounds read low 1.01 | locus YLR113W, strain HOG1, active compounds read low 0.936 | locus YLR258W, strain gsy2, active compounds read low 0.932 | locus YLR262C, strain YPT6 (second series), active compounds read low 1.02 | locus YLR384C, strain iki3, active compounds read low 1.02 | locus YML120C, strain ndi1, active compounds read low 0.983 | locus YMR125W, strain sto1, active compounds read low 0.943 | locus YMR129W, active compounds read low 1.03 | locus YNL183C, strain NPR1, active compounds read low 0.954 | locus YNL248C, strain rpa49, active compounds read low 0.935 | locus YNL322C, strain KRE1 (second series), active compounds read low 1.08 | locus YNR049C, strain mso1, active compounds read low 0.996 | locus YOR001W, strain rrp6, active compounds read low 0.928 | locus YOR080W, strain dia2, active compounds read low 0.982 | locus YOR231W, strain MKK1, active compounds read low 0.988 | locus YOR265W, strain rbl2, active compounds read low 0.953 | locus YPL078C, strain atp4, active compounds read low 0.922 | locus YPL106C, strain sse1, active compounds read low 1.03 | locus YPL240C, strain hsp82, active compounds read low 1.01 | locus YPL256C, strain CLN2, active compounds read low 0.969
active: locus YAL021C, strain ccr4, active compounds read low 0.529 | locus YAL026C, strain drs2, active compounds read low 0.0645 | locus YBL061C, strain skt5, active compounds read low 0.864 | locus YBR009C, strain hhf1, active compounds read low 0.82 | locus YBR023C, strain chs3, active compounds read low 0.858 | locus YBR231C, strain swc5, active compounds read low 0.89 | locus YBR279W, strain paf1, active compounds read low 0.905 | locus YCL016C, strain dcc1, active compounds read low 0.866 | locus YDR069C, strain doa4, active compounds read low 0.639 | locus YDR137W, strain rgp1, active compounds read low 1.29 [resistant] | locus YDR195W, strain ref2 1.47 [resistant] | locus YDR335W, strain msn5, active compounds read low 0.849 | locus YEL003W, strain gim4, active compounds read low 0.898 | locus YER015W, strain faa2, active compounds read low 0.634 | locus YFR010W, strain ubp6, active compounds read low 0.605 | locus YGL173C, strain kem1, active compounds read low 0.799 | locus YGL253W, strain hxk2, active compounds read low 0.859 | locus YHR013C, strain ard1, active compounds read low 0.677 | locus YHR027C, strain rpn1, active compounds read low 0.817 | locus YHR142W, strain chs7, active compounds read low 0.77 | locus YJL095W, strain BCK1 (second series), active compounds read low 0.0692 | locus YJL129C, strain trk1, active compounds read low 0.794 | locus YJL164C, strain tpk1, active compounds read low 0.855 | locus YJL166W, strain qcr8, active compounds read low 0.862 | locus YLR027C, strain aat2, active compounds read low 0.921 | locus YLR221C, strain rsa3, active compounds read low 0.9 | locus YLR320W, strain mms22, active compounds read low 0.805 | locus YLR342W, strain FKS1, active compounds read low 0.647 | locus YLR357W, strain rsc2, active compounds read low 1.17 [resistant] | locus YLR370C, strain arc18, active compounds read low 0.703 | locus YMR058W, strain fet3, active compounds read low 0.661 | locus YMR205C, strain PFK2, active compounds read low 0.866 | locus YMR231W, strain pep5, active compounds read low 0.0786 | locus YNL071W, strain lat1, active compounds read low 0.847 | locus YNL209W, strain ssb2, active compounds read low 0.846 | locus YOR070C, strain gyp1, active compounds read low 0.817 | locus YOR083W, strain WHI5, active compounds read low 0.824 | locus YOR106W, strain vam3, active compounds read low 0.622 | locus YOR270C, strain vph1, active compounds read low 0.348 | locus YOR290C, strain snf2, active compounds read low 0.852 | locus YPL051W, strain arl3, active compounds read low 0.776

O=C1CC(=O)CC(c2ccc(Cl)c(Cl)c2)C1
inactive: [2] 0.982 | locus YBR229C, strain ROT2, active compounds read low 0.998 | locus YDL101C, strain DUN1, active compounds read low 1.02 | locus YDR150W, strain NUM1, active compounds read low 1.04 | locus YEL061C, strain CIN8, active compounds read low 0.978 | locus YGR078C, strain PAC10, active compounds read low 0.997 | [1] 1.04 | locus YHR087W, strain rtc3, active compounds read low 0.98 | locus YJR043C, strain POL32, active compounds read low 1.01 | [3] 1.01 | locus YKL190W, strain CNB1, active compounds read low 0.998 | locus YLR039C, strain RIC1, active compounds read low 0.959 | locus YLR058C, strain SHM2 (second series), active compounds read low 0.985 | locus YLR085C, strain ARP6, active compounds read low 0.983 | locus YLR262C, strain YPT6, active compounds read low 0.949 | locus YML094W, strain GIM5, active compounds read low 0.99 | locus YMR219W, strain ESC1, active compounds read low 0.991 | locus YMR263W, strain SAP30, active compounds read low 1.01 | locus YMR307W, strain GAS1, active compounds read low 1.02 | [4] 0.997 | locus YNL298W, strain CLA4 (second series), active compounds read low 1 | [5] 0.976 | locus YNR030W, strain Alg12, active compounds read low 1 | [6] 1.15 | locus YPL241C, strain CIN2, active compounds read low 1.01 | locus YPR135W, strain CTF4, active compounds read low 1.22

CN[C@@H]1C[C@@H](c2ccc(Cl)c(Cl)c2)c2ccccc21
inactive: [2] 0.923 | locus YAL040C, strain CLN3, active compounds read low 1.02 | locus YCL061C, strain MRC1 (second series), active compounds read low 0.942 | locus YER002W, strain NOP16, active compounds read low 1.06 | [3] 0.958 | locus YNL175C, strain NOP13, active compounds read low 1 | locus YNL197C, strain WHI3, active compounds read low 1.01 | locus YNL224C, strain SQS1, active compounds read low 1.07 | [6] 0.927
active: locus YDR363W, strain ESC2, active compounds read low 0.865 | [4] 0.663 | [5] 0.738 | locus YOR083W, strain WHI5 (second series), active compounds read low 0.826
